Data reported in PubChem BioAssay (NCATS).
Inconclusive results are not listed. Active and inactive are the calls of the source. Unless noted, the call rests on the fitted dose curve; in most records, active means well fitted curve in either direction with a large enough effect (not every such curve was filed as active); inconclusive means small, poorly fitted or top-dose-only effect, or another doubt; inactive means flat fitted curve, though single readings scatter.

How the values were obtained:
[1] = target: Lysosomal acid glucosylceramidase (Homo sapiens) (UniProt P04062); assay: Glucocerebrosidase-p2 (AID 348; in the data active means potency below about 10 µM; further: potency means the concentration at half of the fitted maximal effect); conditions: purified GBA, blue fluorogenic substrate, 40 min
Lysosomal acid glucosylceramidase (Homo sapiens), sequence (P04062 whole entry, looked up): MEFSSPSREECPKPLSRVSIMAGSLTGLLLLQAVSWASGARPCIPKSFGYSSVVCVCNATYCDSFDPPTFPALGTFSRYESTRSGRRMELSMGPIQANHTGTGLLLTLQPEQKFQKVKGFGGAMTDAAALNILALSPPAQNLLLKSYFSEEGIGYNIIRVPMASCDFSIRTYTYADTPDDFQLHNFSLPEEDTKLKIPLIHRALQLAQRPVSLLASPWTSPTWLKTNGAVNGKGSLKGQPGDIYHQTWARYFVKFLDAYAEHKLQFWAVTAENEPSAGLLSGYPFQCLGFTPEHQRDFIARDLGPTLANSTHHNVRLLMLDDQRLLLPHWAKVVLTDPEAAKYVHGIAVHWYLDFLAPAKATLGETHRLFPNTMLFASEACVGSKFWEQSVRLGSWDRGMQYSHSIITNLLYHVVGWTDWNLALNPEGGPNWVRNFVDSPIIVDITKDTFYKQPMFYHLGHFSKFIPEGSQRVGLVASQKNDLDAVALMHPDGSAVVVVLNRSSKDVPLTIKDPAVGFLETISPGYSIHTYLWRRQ
Outline: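 Normal human glucocerebrosidase (0.2 nM) with blue fluorogenic substrate (80 uM final) in citrate/phosphate pH 5.9 with 10mM sodium taurocholate, 0.01% tween-20; 40 min RT, NaOH/glycine stop; fluorescence Ex 365/Em 440; AC50 from a titration from 0.6 nM upwards.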

[2] = AP1 Signaling Pathway (AID 357); conditions: ME-180 AP-1-bla reporter, EGF-induced, beta-lactamase ratio, 5 h; at 7.69 µM (top of the series) unless noted;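 further: ME-180 reporter cells stimulated with EGF at its EC50 level; on the % scale 0 is the no-effect control and ±100 the full control effect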
Outline: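 A ratiometric CCF4 readout (405 nm excitation; 460 and 530 nm emission) quantified AP-1-driven beta-lactamase in ME-180 cells after 5 h with compound and EC50 EGF; AC50 values were derived for activators and inhibitors.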

[3] = target: Cytochrome P450 1A2 (Homo sapiens) (UniProt P05177); assay: p450-cyp1a2 (AID 410; calls by dose curve; further: potency means the concentration at half of the fitted maximal effect;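 on activity change, negative = inhibition: -100% = full effect of reference inhibitor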); conditions: recombinant CYP1A2, luciferin-ME demethylation, luminescence; series mostly up to 11.4 µM
Cytochrome P450 1A2 (Homo sapiens), sequence (P05177 whole entry, looked up): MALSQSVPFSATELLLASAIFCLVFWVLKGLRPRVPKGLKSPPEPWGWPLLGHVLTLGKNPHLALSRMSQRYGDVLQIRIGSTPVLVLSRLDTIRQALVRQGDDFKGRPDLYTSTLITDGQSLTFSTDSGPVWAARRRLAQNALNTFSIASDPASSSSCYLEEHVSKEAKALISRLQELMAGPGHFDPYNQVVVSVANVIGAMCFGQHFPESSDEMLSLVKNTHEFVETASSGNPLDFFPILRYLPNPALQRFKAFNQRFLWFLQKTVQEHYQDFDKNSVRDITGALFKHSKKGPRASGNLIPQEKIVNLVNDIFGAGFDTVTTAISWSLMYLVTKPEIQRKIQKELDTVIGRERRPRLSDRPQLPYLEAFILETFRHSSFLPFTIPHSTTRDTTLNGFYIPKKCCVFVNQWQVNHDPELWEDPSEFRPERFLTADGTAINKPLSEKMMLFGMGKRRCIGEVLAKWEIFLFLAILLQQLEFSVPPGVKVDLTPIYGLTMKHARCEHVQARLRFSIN
Outline: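 O-Demethylation of luciferin 6' methyl ether by human CYP1A2 is monitored as luciferase luminescence. Substrate sits at Km (100uM); enzyme is 20nM. Values are scaled to 57 uM furafylline as maximal inhibition.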

[4] = NFAT Signaling Pathway (AID 444); conditions: Jurkat NFAT-bla M1, carbachol, beta-lactamase ratio, 5 h; at 7.69 µM (top of the series) unless noted;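 further: carbachol stimulus at about its EC50 of 1 µM final; on the % scale 0 is the no-effect control and ±100 the full control effect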
Outline: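 Jurkat cells carrying an NFAT-driven β-lactamase reporter and co-transfected muscarinic M1 receptor were treated with compound plus carbachol (1 uM final, an EC50 level) for 5 h at 37 °C. CCF4 loading followed for 1 h at RT; 460/530 nm ratio gave %activity.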

[5] = Stat Signaling Pathway (AID 446); conditions: ME-180 SIE beta-lactamase reporter, IL-6 stimulated, 5 h; at 7.69 µM (top of the series) unless noted;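 further: ME-180 cervical cancer cells given 40 pM IL-6 alongside compound; SIE-controlled beta-lactamase reporter measured as 460/530 nm FRET emission ratio; on the % scale 0 is the no-effect control and ±100 the full control effect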
Outline: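 Compound effects on IL-6-induced STAT reporter activity were measured in ME-180 cells. After overnight culture, cells were co-treated with 40 pM IL-6 for 5 hrs before beta-lactamase substrate loading at room temperature.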

[6] = target: Glucocorticoid receptor (Homo sapiens) (UniProt P04150); assay: GR-EFC Redistribution (AID 451; calls by dose curve; further: potency means the concentration at half of the fitted maximal effect); conditions: CHO-K1 GR-EFC translocation, beta-gal luminescence, 2 h
Glucocorticoid receptor (Homo sapiens), sequence (P04150 whole entry, looked up, the tested form may be a part): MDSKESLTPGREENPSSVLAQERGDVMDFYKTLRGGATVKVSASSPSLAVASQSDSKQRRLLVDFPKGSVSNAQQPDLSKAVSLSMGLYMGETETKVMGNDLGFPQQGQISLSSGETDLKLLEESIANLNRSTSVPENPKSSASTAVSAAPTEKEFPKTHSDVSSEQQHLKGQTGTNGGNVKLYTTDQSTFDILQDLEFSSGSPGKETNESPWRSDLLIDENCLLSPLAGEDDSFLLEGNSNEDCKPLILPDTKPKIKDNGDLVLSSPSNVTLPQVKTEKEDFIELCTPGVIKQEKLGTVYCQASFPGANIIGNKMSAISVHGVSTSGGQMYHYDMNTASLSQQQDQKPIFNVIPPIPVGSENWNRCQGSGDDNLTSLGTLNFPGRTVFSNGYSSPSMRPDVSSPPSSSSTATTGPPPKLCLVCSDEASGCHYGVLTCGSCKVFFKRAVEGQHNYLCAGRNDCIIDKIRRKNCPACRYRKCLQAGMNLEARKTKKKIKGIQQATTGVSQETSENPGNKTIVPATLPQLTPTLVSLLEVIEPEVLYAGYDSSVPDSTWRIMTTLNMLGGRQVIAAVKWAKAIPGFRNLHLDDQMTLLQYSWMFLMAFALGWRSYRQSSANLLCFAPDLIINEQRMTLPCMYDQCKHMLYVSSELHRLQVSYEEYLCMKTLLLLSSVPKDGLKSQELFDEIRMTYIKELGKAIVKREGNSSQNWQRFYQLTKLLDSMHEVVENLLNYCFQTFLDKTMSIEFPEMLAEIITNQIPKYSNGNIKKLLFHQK
Outline: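 CHO-K1 cells stably expressing nuclear-localized β-gal enzyme acceptor and GR fused C-terminally to the enzyme donor fragment; ligand-driven nuclear translocation restores β-gal by complementation. Compounds titrated up to 46 uM final, 2 h at 37 °C; luminescence read.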

[7] = target: Mitogen-activated protein kinase 10 (Mus musculus) (UniProt Q61831); assay: JNK3 AlphaScreen Assay (AID 530); conditions: JNK3 lysate, c-Jun phosphorylation; series mostly up to 11.4 µM;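 further: kinase came from lysate of stimulated human HepG2 cells; signal reports phosphorylation of biotinylated GST-cJun 1-79 at Ser73 with 10 µM ATP; on the % scale 0 is the no-effect control and ±100 the full control effect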
Outline: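 Phosphorylation of biotinylated GST-cJun(1-79) at Ser73 is measured by AlphaScreen proximity luminescence. Enzyme is JNK3 in HepG2 lysates activated with interleukin-1beta and tumor necrosis factor alpha; ATP is 10 uM final.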

[8] = target: 3',5'-cyclic-AMP phosphodiesterase 4B (Homo sapiens) (UniProt Q07343); assay: qHTS Assay for Inhibitors of PDE-IV (AID 607; active means well fitted activation curve with a large enough effect in the main read-out, with a control signal flat, not every such curve was filed as active; further: % of control where 0% means no effect); conditions: HEK293 ACTOne CNG channel cells, membrane potential fluorescence; series mostly up to 22.9 µM
3',5'-cyclic-AMP phosphodiesterase 4B (Homo sapiens), sequence (Q07343 whole entry, looked up): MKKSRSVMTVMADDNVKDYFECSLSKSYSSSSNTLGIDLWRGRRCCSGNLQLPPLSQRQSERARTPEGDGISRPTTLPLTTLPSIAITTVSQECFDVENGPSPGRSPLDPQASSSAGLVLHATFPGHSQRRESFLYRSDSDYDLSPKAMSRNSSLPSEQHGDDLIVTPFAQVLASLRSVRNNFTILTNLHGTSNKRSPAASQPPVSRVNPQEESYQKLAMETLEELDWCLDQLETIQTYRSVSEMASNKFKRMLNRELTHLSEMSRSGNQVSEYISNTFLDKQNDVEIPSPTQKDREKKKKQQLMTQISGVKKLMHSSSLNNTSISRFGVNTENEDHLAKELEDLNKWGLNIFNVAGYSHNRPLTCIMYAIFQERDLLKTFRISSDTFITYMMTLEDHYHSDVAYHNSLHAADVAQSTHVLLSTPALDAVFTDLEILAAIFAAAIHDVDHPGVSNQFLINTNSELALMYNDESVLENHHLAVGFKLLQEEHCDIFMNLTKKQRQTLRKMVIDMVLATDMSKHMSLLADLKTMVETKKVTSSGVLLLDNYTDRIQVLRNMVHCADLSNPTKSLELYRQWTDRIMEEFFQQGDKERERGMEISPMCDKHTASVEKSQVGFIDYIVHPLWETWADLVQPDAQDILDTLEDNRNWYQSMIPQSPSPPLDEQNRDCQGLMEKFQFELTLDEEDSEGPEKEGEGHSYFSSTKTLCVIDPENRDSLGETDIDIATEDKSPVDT
Outline: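 ACTOne HEK293 cells carry a modified cAMP-gated CNG channel and express endogenous PDE4; plated 1000 cells/well, compounds up to 22.9 uM final. Membrane-potential dye fluorescence (ex 535/em 590) was read; parental cells received 10 uM forskolin + 100 uM RO 20-1724.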

[9] = qHTS Assay for Identification of Small Molecule Agonists for Hypoxia Response Element Signaling Pathway (AID 914; active means well fitted activation curve with a large enough effect in the signal ratio, with a control signal flat, not every such curve was filed as active; the % refers to the signal ratio; further: % of control where 0% means no effect); conditions: ME-180 (cervical carcinoma) HRE-bla reporter, beta-lactamase ratio, CoCl2, 17 h; activation: hits give high values
Outline: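 HRE-bla ME-180 cells, overnight plating in Opti-MEM with 0.5% dialyzed FBS; cpd titration + EC50 CoCl2, 17 h, 37 degrees Celsius; CCF4 2.5 h RT; 460/530 nm ratio; AC50.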

[10] = target: Cytochrome P450 3A4 (Homo sapiens) (UniProt P08684); assay: qHTS Assay for Activators of Cytochrome P450 3A4 (AID 885; active means well fitted curve in the direction sought with a large enough effect; an effect the other way counts as inactive or inconclusive; further: nearly all actives have a fitted effect of over 65% in size); conditions: recombinant CYP3A4, Luciferin-PPXE luminescence, 60 min; series mostly up to 11.4 µM
Cytochrome P450 3A4 (Homo sapiens), sequence (P08684 whole entry, looked up): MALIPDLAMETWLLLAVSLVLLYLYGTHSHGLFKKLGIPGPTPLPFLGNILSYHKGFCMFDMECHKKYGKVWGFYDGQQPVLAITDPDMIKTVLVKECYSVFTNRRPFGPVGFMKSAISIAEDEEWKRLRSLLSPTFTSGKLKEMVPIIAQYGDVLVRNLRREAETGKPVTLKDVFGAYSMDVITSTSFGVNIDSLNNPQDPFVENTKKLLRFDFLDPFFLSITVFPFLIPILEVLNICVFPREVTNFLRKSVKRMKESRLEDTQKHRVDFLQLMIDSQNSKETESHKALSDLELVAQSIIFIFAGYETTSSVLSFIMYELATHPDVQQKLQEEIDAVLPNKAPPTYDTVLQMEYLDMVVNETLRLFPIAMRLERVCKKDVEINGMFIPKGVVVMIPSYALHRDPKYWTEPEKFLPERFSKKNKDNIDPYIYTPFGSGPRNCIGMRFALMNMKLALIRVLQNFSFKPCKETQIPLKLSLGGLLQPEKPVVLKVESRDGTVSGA
Outline: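 CYP3A4 activity: Luciferin-PPXE O-dealkylation, 25uM substrate, 200mM KPO4, RT throughout. Read-out is luciferase luminescence; higher values reflect activation.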

[11] = target: Glucocorticoid receptor (Homo sapiens) (UniProt P04150); assay: GR-GFP Redistribution (AID 450;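 active means compounds whose dose series gives a full or clear partial fitted curve of increased nuclear translocation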; further: potency means the concentration at half of the fitted maximal effect); conditions: U2OS GR-GFP nuclear translocation, laser cytometry, 2 h
[12] = target: Cytochrome P450 2D6 (Homo sapiens) (UniProt P10635); assay: qHTS Assay for Inhibitors and Substrates of Cytochrome P450 2D6 (AID 891; active means well fitted curve in the direction sought with a large enough effect; an effect the other way counts as inactive or inconclusive; further: potency means the concentration at half of the fitted maximal effect; nearly all actives have a fitted effect of over 60% in size); conditions: recombinant CYP2D6, luciferin-ME EGE luminescence; series mostly up to 11.4 µM
Cytochrome P450 2D6 (Homo sapiens), sequence (P10635 whole entry, looked up): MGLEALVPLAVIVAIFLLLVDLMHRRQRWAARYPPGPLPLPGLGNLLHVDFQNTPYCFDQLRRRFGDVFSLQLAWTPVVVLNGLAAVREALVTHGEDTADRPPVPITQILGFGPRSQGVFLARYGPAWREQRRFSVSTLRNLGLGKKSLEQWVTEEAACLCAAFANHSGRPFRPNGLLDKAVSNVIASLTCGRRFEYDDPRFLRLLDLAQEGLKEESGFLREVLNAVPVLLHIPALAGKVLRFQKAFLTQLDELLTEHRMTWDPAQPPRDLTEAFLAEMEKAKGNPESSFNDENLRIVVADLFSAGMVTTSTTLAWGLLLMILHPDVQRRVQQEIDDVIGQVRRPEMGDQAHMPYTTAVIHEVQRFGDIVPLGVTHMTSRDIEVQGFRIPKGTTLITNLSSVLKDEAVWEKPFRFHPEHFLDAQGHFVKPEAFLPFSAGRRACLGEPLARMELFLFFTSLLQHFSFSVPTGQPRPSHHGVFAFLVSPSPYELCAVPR
Outline: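 Luminescent read-out of luciferin formed by 5 nM human CYP2D6 demethylating 30 uM Luciferin-ME EGE (Km level) over 60 min at room temperature after NADPH regeneration addition. Data normalized to full inhibition by 1.43 uM quinidine.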

[13] = target: ATP-dependent 6-phosphofructokinase (Trypanosoma brucei brucei) (UniProt O15648); assay: qHTS Assay to Find Inhibitors of T. brucei phosphofructokinase: hit validation (AID 492961; active means well fitted curve in the direction sought with a large enough effect; an effect the other way counts as inactive or inconclusive); conditions: T. brucei PFK, ADP-Glo luminescence; series mostly up to 51.4 µM
ATP-dependent 6-phosphofructokinase (Trypanosoma brucei brucei), sequence (O15648 whole entry, looked up): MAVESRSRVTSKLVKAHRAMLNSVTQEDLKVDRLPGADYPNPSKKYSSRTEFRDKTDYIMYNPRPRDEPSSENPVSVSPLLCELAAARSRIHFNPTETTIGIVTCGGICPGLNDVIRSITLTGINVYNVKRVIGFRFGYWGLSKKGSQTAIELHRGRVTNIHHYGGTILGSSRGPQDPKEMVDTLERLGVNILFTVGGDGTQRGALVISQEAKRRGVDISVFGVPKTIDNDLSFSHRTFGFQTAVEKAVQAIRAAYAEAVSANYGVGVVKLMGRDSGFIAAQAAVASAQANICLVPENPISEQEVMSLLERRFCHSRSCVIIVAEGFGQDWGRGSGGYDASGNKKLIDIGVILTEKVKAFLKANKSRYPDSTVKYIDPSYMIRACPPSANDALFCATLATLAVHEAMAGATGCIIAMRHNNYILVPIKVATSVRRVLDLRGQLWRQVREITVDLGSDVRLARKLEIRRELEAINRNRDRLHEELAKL
Outline: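 Percent activity derived from corrected luminescence, normalized between 0x and 1x enzyme controls, then fitted to concentration-response curves. Conditions: 1.25 nM PFK, 0.1 mM ATP, 0.5 mM F6P, 45 min RT.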

[14] = qHTS profiling for inhibitors of Plasmodium falciparum proliferation (AID 504749; active means well fitted curve in the direction sought with a large enough effect; an effect the other way counts as inactive or inconclusive; further: nearly all actives have a fitted effect of over 60% in size; further: potency means the concentration at half of the fitted maximal effect;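 on activity, negative = inhibition: 0% = DMSO vehicle and full inhibition = artemisinin control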); conditions: P. falciparum in erythrocytes, SYBR Green DNA, 72 h; at 28.7 µM (top of the series); parasite line B
Outline: (§1)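 Quantitative HTS: compounds pinned into medium, infected erythrocytes added (0.3% parasitemia, 2.5% hematocrit), 72 h culture at 37 C under 5% CO2. Saponin/Triton lysis with SYBR Green I, overnight RT, then fluorescence read.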

[15] = test system: CP192; assay: as above; conditions: P. falciparum in erythrocytes, SYBR Green DNA, 72 h; series mostly up to 28.7 µM
Outline: as §1

[16] = test system: CP203; assay: as above; conditions: P. falciparum in erythrocytes, SYBR Green DNA, 72 h; series mostly up to 28.7 µM
Outline: as §1

[17] = test system: W2; assay: as above; conditions: P. falciparum in erythrocytes, SYBR Green DNA, 72 h; series mostly up to 28.7 µM
Outline: as §1

Cn1cnc([N+](=O)[O-])c1Sc1nc(N)nc2c1ncn2Cc1ccccc1
active: Potency [3] 3.16 µM
inactive: Potency [1] > 11.4 µM | activity change, negative = inhibition [2] 0.181% | activity change, negative = inhibition [4] -1.11% | activity, negative = inhibition [5] 1.04% | Potency [6] > 9.22 µM | Potency [7] | Potency [8] | activation [9] -1.88%

C/C(=N\NC(N)=S)c1ccc[nH]1
inactive: Potency [1] > 11.4 µM | activity change, negative = inhibition [2] 0.43% | activity change, negative = inhibition [4] 12% | activity, negative = inhibition [5] -24.4% | Potency [6] > 9.22 µM | Potency [7] | Potency [8]
active: Potency [3] 3.16 µM

CO[C@@H]1/C=C\O[C@]2(C)Oc3c(C)c(O)c4c(O)c(cc(O)c4c3C2=O)NC(=O)/C(C)=C\C=C/[C@H](C)[C@@H](O)[C@H](C)[C@H](O)[C@H](C)[C@H](OC(C)=O)[C@@H]1C
inactive: Potency [1] > 11.4 µM | activity change, negative = inhibition [2] 1.83% | Potency [3] | activity change, negative = inhibition [4] -26.6% | activity, negative = inhibition [5] -1.99% | Potency [7] | Potency [8] | Potency [10]

C/C(=N/O)c1ccc2cc(Br)c3ccccc3c2c1
active: Potency [12] 0.0251 µM
inactive: Potency [1] > 11.4 µM | activity change, negative = inhibition [2] 15% | activity change, negative = inhibition [3] -13.6% [at 2.29 µM] | activity change, negative = inhibition [4] 1.9% | activity, negative = inhibition [5] -6.91% | Potency [11] > 46 µM | Potency [7] | Potency [8]

C[C@H]1C[C@H]2[C@H]3CCC4=CC(=O)C=C[C@@]4(C)[C@]3(F)[C@H](O)C[C@]2(C)[C@@]1(O)C(=O)COP(=O)(O)O
inactive: Potency [1] > 11.4 µM | activity change, negative = inhibition [2] -4.3% | Potency [3] | activity change, negative = inhibition [4] 15.9% | activity, negative = inhibition [5] -7.89% | Potency [7] | Potency [8]

Fc1cccc(F)c1C(Nc1nncs1)Nc1nncs1
inactive: Potency [1] > 11.4 µM | activity change, negative = inhibition [2] 1.35% | activity change, negative = inhibition [3] 12.3% [at 2.29 µM] | activity change, negative = inhibition [4] 15.7% | activity, negative = inhibition [5] 6.21% | Potency [6] > 9.22 µM | Potency [7] | Potency [8]

COc1ccc(C(=O)N2CCC3(CCCN(C(=O)Nc4cccc(F)c4)C3)CC2)cc1
inactive: Potency [1] > 11.4 µM | activity change, negative = inhibition [2] -10.3% | activity change, negative = inhibition [4] 5.86% | activity, negative = inhibition [5] -13.8% | Potency [6] > 46 µM | Potency [7] | Potency [10] | activation [9] -19.5%
active: Potency [3] 20 µM

O=C(O)[C@@H](O)[C@@H](O)[C@H](O)[C@H](O)CO
inactive: Potency [1] > 11.4 µM | activity change, negative = inhibition [2] -1.8% | activity change, negative = inhibition [3] -5.5% [at 2.29 µM] | activity change, negative = inhibition [4] 5.42% | activity, negative = inhibition [5] -3.53% | Potency [7] | Potency [8] | outcome [13] | activity, negative = inhibition [14] -24% | Potency [15] | Potency [16]
active: Potency [17] 4.78 µM
